{
  "source": "PubChem BioAssay AID2147",
  "about": "(National Center for Advancing Translational Sciences (NCATS), 2009)",
  "note": "Where “and” joins values, the source holds several entries; their conditions need not be identical. Equal values may be shown once. The campaign covered roughly 230,000 compounds. About 3,600 (1.6%) were called active. About 15% were inconclusive and are not listed. Calls come from the whole dose curve; as a rule, active = well fitted inhibition curve with a large enough effect (not every such curve was filed as active); inconclusive = small, poorly fitted or top-dose-only effect, or another doubt; inactive = no such curve, though single readings can be large or run the other way. Only a selection was taken, and actives are over-represented in it overall. Note: nearly all actives have a fitted effect of over 50% in size. Potency is the fitted concentration of half-maximal effect.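 Throughout, for activity change, negative = inhibition: 0% = wells with enzyme and -100% = buffer wells without enzyme.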",
  "data": [
    {"molecular_target": "Lysine-specific demethylase 4E (Homo sapiens) (UniProt B2RXH2)", "sequence (B2RXH2 1-337 limits assumed)": "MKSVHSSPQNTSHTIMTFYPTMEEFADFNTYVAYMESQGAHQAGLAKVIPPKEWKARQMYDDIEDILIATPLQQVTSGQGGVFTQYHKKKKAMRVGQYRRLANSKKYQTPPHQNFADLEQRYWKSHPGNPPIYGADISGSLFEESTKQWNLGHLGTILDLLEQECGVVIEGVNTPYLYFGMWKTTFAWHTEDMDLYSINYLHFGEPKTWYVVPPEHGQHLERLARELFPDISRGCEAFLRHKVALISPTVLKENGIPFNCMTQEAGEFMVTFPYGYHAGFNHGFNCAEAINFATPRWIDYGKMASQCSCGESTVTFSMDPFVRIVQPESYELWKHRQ", "assay": "qHTS Assay for Inhibitors of Human Jumonji Domain Containing 2E (JMJD2E)", "settings": "JMJD2E catalytic domain, FDH-coupled NADH fluorescence (FDH is formaldehyde dehydrogenase); series mostly up to 57.1 µM; activity change, negative = inhibition: at the top concentration", "values": [
      {"smiles": "CCOc1ccccc1N=C1NC(=O)CS1", "activity change, negative = inhibition": "2.61% (inactive)"},
      {"smiles": "CC(C)(C)C(=O)Nc1c(Br)c(C2CC2)nn1-c1ccccc1", "activity change, negative = inhibition": "3.79% (inactive)"},
      {"smiles": "CCOC(=O)C1=C(c2ccccc2)NC(=S)NC1c1ccc(Cl)cc1", "note": "(centres undefined)", "activity change, negative = inhibition": "-5.72% (inactive)"},
      {"smiles": "CCOc1ccccc1/C=c1\\sc2nc(-c3ccco3)nn2c1=O", "activity change, negative = inhibition": "4.2% (inactive)"},
      {"smiles": "OCCC1CN(Cc2ccc(Oc3ncccn3)cc2)CCN1CCc1ccccc1", "note": "(centres undefined)", "activity change, negative = inhibition": "-5.89% (inactive)"},
      {"smiles": "O=C(NCc1ccco1)O[C@@H]1C(=O)c2cc(Br)ccc2O[C@H]1c1ccc2c(c1)OCO2", "activity change, negative = inhibition": "17.8% (inactive)"},
      {"smiles": "Oc1cc2c(cc1O)CN(C(=S)NCCc1ccc(Cl)cc1)CCC2", "Potency": "28.2 µM (active)"},
      {"smiles": "O=C1C(c2ccccn2)=[N+]([O-])c2ccccc21", "Potency": "12.6 µM (active)"},
      {"smiles": "CCCN(C/C=C\\I)[C@@H]1CCc2cccc(O)c2C1", "Potency": "28.2 µM (active)"},
      {"smiles": "COc1ccc(CCNC(=O)C(Sc2ccccn2)c2ccccc2)cc1OC", "note": "(centres undefined)", "activity change, negative = inhibition": "-33.4% (inactive)"},
      {"smiles": "Nn1c(SCc2ccccc2)nnc1C1CCCCC1", "activity change, negative = inhibition": "-0.349% (inactive)"},
      {"smiles": "O=C(CCN1CCCCC1)N=Nc1c(O)[nH]c2ccccc12", "activity change, negative = inhibition": "4.17% (inactive)"},
      {"smiles": "CCC(=O)/C=C1\\Sc2ccccc2N1CC", "activity change, negative = inhibition": "-12.4% (inactive)"},
      {"smiles": "O=C(NC1CC1)C1=C[C@H](c2c[nH]c3ccccc23)C[C@H](OCc2ccc(CO)cc2)O1", "activity change, negative = inhibition": "1.29% (inactive)"},
      {"smiles": "Cc1cc(=O)[nH]c(SCC(N)=O)c1C#N", "activity change, negative = inhibition": "0.748% (inactive)"},
      {"smiles": "Cc1nnc(N/N=C/c2cccs2)[nH]c1=O", "activity change, negative = inhibition": "-7.79% (inactive)"},
      {"smiles": "CC(=O)c1ccc2c(c1)OCCOCCOc1ccc(C(C)=O)cc1OCCOCCO2", "activity change, negative = inhibition": "-0.13% (inactive)"},
      {"smiles": "CC1OC(OCC2OC(Oc3c(-c4ccc(O)c(O)c4)oc4cc(O)cc(O)c4c3=O)C(O)C(O)C2O)[C@@H](O)C(O)C1O", "note": "(some centres undefined)", "Potency": "7.08 µM (active)"},
      {"smiles": "S=c1[nH]nc(COc2ccccc2)n1-c1ccccc1", "activity change, negative = inhibition": "-9.54% (inactive)"},
      {"smiles": "COc1ccc(CCNC(=O)CCCCn2c(=O)[nH]c3ccccc3c2=O)cc1OC", "activity change, negative = inhibition": "3.97% (inactive)"},
      {"smiles": "O=C(Nc1ccc(F)cc1)c1cc2c(s1)CCCC2", "activity change, negative = inhibition": "0.588% (inactive)"},
      {"smiles": "COCCNC(=O)/C(C#N)=C/c1cccc(OCc2ccccc2)c1", "activity change, negative = inhibition": "-8.01% (inactive)"},
      {"smiles": "COc1ccc(N=C(C)c2sc3ccccc3c2O)cc1", "activity change, negative = inhibition": "-1.68% (inactive)"},
      {"smiles": "Cc1ccc(NC(=O)COc2ccc(-n3ccnc3)cc2)cc1Cl", "activity change, negative = inhibition": "1.53% (inactive)"},
      {"smiles": "O=C(CS(=O)(=O)c1ccc(C(F)(F)F)cn1)NNC(=O)c1ccccc1", "activity change, negative = inhibition": "3.69% (inactive)"},
      {"smiles": "COc1ccc(OC)c(Nc2nc(-c3ccc(O)c(O)c3)cs2)c1", "Potency": "28.2 µM (active)"},
      {"smiles": "CC(C)(C)OC(=O)NCCCCCC(=O)N/N=C/c1coc2ccccc2c1=O", "activity change, negative = inhibition": "2.67% (inactive)"},
      {"smiles": "CC(=O)c1nnn(-c2ccc(Cl)cc2C#N)c1C", "activity change, negative = inhibition": "2% (inactive)"},
      {"smiles": "CCn1cc(C(=O)NCC2CCCO2)c(=O)c2cc(S(=O)(=O)N3CCCCC3)ccc21", "note": "(centres undefined)", "activity change, negative = inhibition": "-1.81% (inactive)"},
      {"smiles": "Cc1ccc(OCc2n[nH]c(=S)n2-c2ccc(C)cc2)cc1", "activity change, negative = inhibition": "-3.16% (inactive)"},
      {"smiles": "OCC1(Cc2ccccc2C(F)(F)F)CCN(Cc2ccncc2)CC1", "activity change, negative = inhibition": "-22.4% (inactive)"},
      {"smiles": "O=C(c1cc(COc2c(F)cccc2F)on1)N1CCSCC1", "activity change, negative = inhibition": "4.11% (inactive)"},
      {"smiles": "CCCCCCCC(=O)OC(CN1CCCCCC1)CN1CCCC1=O", "note": "(centres undefined)", "activity change, negative = inhibition": "1.81% (inactive)"},
      {"smiles": "O=c1oc2c(CN3CCCCC3)c(O)ccc2c2c1CCCCC2", "Potency": "3.16 µM (active)"},
      {"smiles": "O=[N+]([O-])c1cc(Cl)cc(/C=N/NC(=S)Nc2cc(S(=O)(=O)N3CCOCC3)ccc2Cl)c1O", "Potency": "8.91 µM (active)"},
      {"smiles": "CCN(CC)S(=O)(=O)c1ccc(N2CCOCC2)c(NC(=O)C2COc3ccccc3O2)c1", "note": "(centres undefined)", "activity change, negative = inhibition": "-5.42% (inactive)"},
      {"smiles": "Cc1ccc(CN(Cc2cccnc2)C(=S)Nc2cc(Cl)ccc2C)cc1", "activity change, negative = inhibition": "-10% (inactive)"},
      {"smiles": "CCN(CC(=O)NCCc1ccccc1)S(=O)(=O)c1ccccc1", "activity change, negative = inhibition": "-0.682% (inactive)"},
      {"smiles": "Cc1ccc2cc(/C=N/NC(=O)[C@@H]3CCCN3)c(Cl)nc2c1", "activity change, negative = inhibition": "-2.24% (inactive)"},
      {"smiles": "CCc1c(C)[nH]c(=S)c(C#N)c1C", "Potency": "20 µM (active)"},
      {"smiles": "CC(C)(C)c1cc(C(=O)N/N=C/c2ccc([N+](=O)[O-])s2)n[nH]1", "activity change, negative = inhibition": "0.226% (inactive)"},
      {"smiles": "CS(=O)(=O)c1sc(C(=O)NC(=S)Nc2ccc(OC(F)(F)F)cc2)c2c1C=CCC2", "activity change, negative = inhibition": "-6.61% (inactive)"},
      {"smiles": "CCC/C(C)=N\\Nc1nc2c(c(=O)n(C)c(=O)n2C)n1C", "activity change, negative = inhibition": "-5.67% (inactive)"},
      {"smiles": "CC(=O)Nc1nc2c(s1)C(=O)NCC(C)(C)C2", "activity change, negative = inhibition": "6.1% (inactive)"},
      {"smiles": "CCCC(=O)N1c2ccc(-c3csc(N)n3)cc2CC1C", "note": "(centres undefined)", "activity change, negative = inhibition": "-25.3% (inactive)"},
      {"smiles": "Cc1coc(C)c1C(=O)CC1(O)C(=O)N(C)c2ccc(Cl)cc21", "note": "(centres undefined)", "activity change, negative = inhibition": "-3.58% (inactive)"},
      {"smiles": "Nc1cccc(S(=O)(=O)Nc2ccc(SC(F)F)cc2)c1", "activity change, negative = inhibition": "0.195% (inactive)"},
      {"smiles": "Cc1cccc(C)c1NC(=S)N(Cc1cccnc1)Cc1ccccc1Cl", "activity change, negative = inhibition": "2.9% (inactive)"},
      {"smiles": "CNCC(O)c1ccc(O)c(O)c1", "note": "(centres undefined)", "Potency": "20 µM (active) and 14.1 µM (active)"},
      {"smiles": "O=C(COC(=O)c1ccc[nH]c1=O)Nc1ccc2c(c1)OC(F)(F)O2", "activity change, negative = inhibition": "-31.1% (inactive)"},
      {"smiles": "CCC(C)c1ccc(O)c(/C=N/O)c1", "note": "(centres undefined)", "activity change, negative = inhibition": "-5.09% (inactive)"},
      {"smiles": "Cn1c(SCC(=O)Nc2ccc(Cl)cc2)nc(O)cc1=O", "activity change, negative = inhibition": "1.98% (inactive)"},
      {"smiles": "CCn1cc(CN2CCCC(CNS(=O)(=O)Cc3ccccc3)C2)cn1", "note": "(centres undefined)", "activity change, negative = inhibition": "-1.97% (inactive)"},
      {"smiles": "O=C(COC(=O)c1ccc(S(=O)(=O)Nc2ccccc2)cc1)NCC1CCCO1", "note": "(centres undefined)", "activity change, negative = inhibition": "3.36% (inactive)"},
      {"smiles": "COCCN1C=C2C(=O)C(C)(OC(=O)C3CCCC3)C(=O)C=C2C=C1c1ccsc1", "note": "(centres undefined)", "Potency": "3.55 µM (active)"},
      {"smiles": "Cn1c(CSCC(=O)Nc2ccccc2)nnc1SCc1ccccc1", "activity change, negative = inhibition": "-1.73% (inactive)"},
      {"smiles": "CCN(CC)CCN1C(=O)C(=O)/C(=C(/O)c2ccc(OC)c(OC)c2)C1c1ccccn1", "note": "(centres undefined)", "Potency": "22.4 µM (active)"},
      {"smiles": "Oc1ccc(/C=N/Nc2nc(-c3ccccc3F)nc3ccccc23)c(O)c1", "activity change, negative = inhibition": "-27.2% (inactive)"},
      {"smiles": "Cc1ccccc1Nc1nnc(C)c(=O)[nH]1", "activity change, negative = inhibition": "2.79% (inactive)"},
      {"smiles": "c1ccc(-n2cccc2)c(N2CCCCC2)c1", "activity change, negative = inhibition": "7.49% (inactive)"},
      {"smiles": "Cc1noc(C)c1-c1nc(CSc2ccc(Cl)cc2)no1", "activity change, negative = inhibition": "-5.99% (inactive)"},
      {"smiles": "O=C(Nc1cn(-c2ccccc2)nc1-c1ccccc1)c1ccccc1", "Potency": "inactive"},
      {"smiles": "Cc1ccnc(Nc2nc3ccccc3s2)n1", "activity change, negative = inhibition": "1.18% (inactive)"},
      {"smiles": "CCn1cc(C(=O)NCCCN2CCCCCC2)c(=O)c2cc(S(=O)(=O)N3CCc4ccccc4C3)ccc21", "Potency": "25.1 µM (active)"},
      {"smiles": "Cc1nnsc1C(=O)N/N=C/c1ccccc1Cl", "activity change, negative = inhibition": "2.37% (inactive)"},
      {"smiles": "COc1ccc(CNC(=O)CCC(=O)Nc2nnc(C(C)C)s2)cc1", "activity change, negative = inhibition": "-15.9% (inactive)"},
      {"smiles": "CCOc1cccc(/C=N/NC(=S)NCCN2CCOCC2)c1O", "Potency": "35.5 µM (active)"},
      {"smiles": "COCCNc1nc(-c2ccccc2)nc2c1oc1ccccc12", "activity change, negative = inhibition": "-8.99% (inactive)"},
      {"smiles": "Oc1c(Br)cccc1/C=N/Nc1c(F)c(F)c(F)c(F)c1F", "activity change, negative = inhibition": "0.236% (inactive)"},
      {"smiles": "COc1ccc(/C=C/C(=O)Nc2ccc(C)cc2)cc1S(=O)(=O)N1CCOCC1", "activity change, negative = inhibition": "1.97% (inactive)"},
      {"smiles": "CC(C)[C@@H](CC(=O)N[C@@H]1CCNC[C@H]1C(=O)N[C@H](CC(=O)N[C@@H](CCC(=O)O)CC(=O)O)Cc1ccccc1)NC(=O)C[C@H](CO)NC(=O)[C@@H]1CNCC[C@H]1N", "activity change, negative = inhibition": "-2.84% (inactive)"},
      {"smiles": "COc1ccc(C2C(C#N)=C(N)Oc3cc(N)ccc32)cc1OC", "note": "(centres undefined)", "Potency": "12.6 µM (active)"},
      {"smiles": "CC(C)(C)NCC(O)COc1cccc2[nH]c(=O)[nH]c12", "note": "(centres undefined)", "activity change, negative = inhibition": "0.739% (inactive)"},
      {"smiles": "CC(C)(C)C(=O)/C(C#N)=C/c1ccc(O)cc1", "activity change, negative = inhibition": "-3.99% (inactive)"}
    ]}
  ]
}
